Results filed as inconclusive are left out. Active and inactive are the calls of the source. Unless noted, the call rests on the fitted dose curve; in most records, active means well fitted curve in the direction sought with a large enough effect in the repeat runs; inconclusive means weak or mixed curves; inactive means no such curve, though single readings can be large; an effect the other way counts as inactive or inconclusive.
Key:
[1] = qHTS assay to identify small molecule agonists of the estrogen receptor alpha (ER-alpha) signaling pathway in the presence of an antagonist - cell viability counter screen (AID 1259386); further: nearly all actives have a fitted effect of over 30% in size; further: potency means the concentration at half of the fitted maximal effect
In short: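 Compounds tested at 15 concentrations for 22 h at 37C alongside 10.0nM (final) ICI-182,780 antagonist, in VM7Luc4E2 cells grown in phenol red-free, charcoal-stripped medium. Viability read by CellTiter-Fluor fluorescence after 1 h reagent incubation.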

[2] = biological target: Progesterone receptor (Homo sapiens) (UniProt P06401); assay: qHTS assay to identify small molecule agonists of the progesterone receptor (PR) signaling pathway (AID 1346784; calls by dose curve; further: nearly all actives have a fitted effect of over 30% in size)
In short: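 Agonist mode, quantitative HTS format in a HEK 293T line expressing a UAS-controlled beta-lactamase reporter; 16 hr compound exposure at 37C in 2% charcoal-stripped FBS, then LiveBLAzer B/G FRET fluorescence.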

[3] = biological target: Progesterone receptor (Homo sapiens) (UniProt P06401); assay: qHTS assay to identify small molecule antagonists of the progesterone receptor (PR) signaling pathway (AID 1346795; active means well fitted inhibition curve with a large enough effect in the signal ratio in the repeat runs, not every such curve was filed as active; the % refers to the signal ratio; further: potency means the concentration at half of the fitted maximal effect)
In short: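 HEK293T PR-UAS-bla reporter cells in charcoal-stripped serum (2%) received compound after a 6 hr settling period, followed by R5020 agonist at 1 nM final; 16 hr incubation preceded the FRET substrate step and fluorescence measurement.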

[4] = qHTS assay to identify small molecule antagonists of the progesterone receptor (PR) signaling pathway - cell viability counter screen (AID 1346798); further: nearly all actives have a fitted effect of over 50% in size; further: potency means the concentration at half of the fitted maximal effect
In short: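 Same-well multiplex: after 16 hr at 37C with compound and R5020 stimulation, HEK293T cells carrying a UAS-bla reporter received LiveBLAzer substrate (2 hr RT), then CellTiter-Glo (30 min RT) for luminescent viability.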

[5] = qHTS assay to identify small molecule agonists of the progesterone receptor (PR) signaling pathway - cell viability counter screen (AID 1346799; calls by dose curve; further: nearly all actives have a fitted effect of over 45% in size; further: potency means the concentration at half of the fitted maximal effect)
In short: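 Counter screen for cytotoxicity: compound-treated PR-UAS-bla HEK293T cells (16 hr, 37C, 5% CO2) were assayed with CellTiter-Glo, luminescence measured after 30 min at room temperature.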

[6] = qHTS assay to identify small molecule antagonists of the TGF-beta/Smad signaling pathway - cell viability counter screen (AID 1346824); further: nearly all actives have a fitted effect of over 50% in size
In short: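 SBE-bla HEK 293T cells, incubated overnight, then compound plus 0.25 ng/mL TGF-beta1 (stock added) for 5 hr at 37 C. Viability was read in the same wells by CellTiter-Glo luminescence after 30 min at room temperature.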

[7] = qHTS assay to identify small molecule agonists of the TGF-beta/Smad signaling pathway (AID 1346859; active means well fitted activation curve with a large enough effect in the signal ratio in the repeat runs, not every such curve was filed as active; the % refers to the signal ratio; further: series mostly up to about 77 µM)
In short: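 Smad-responsive beta-lactamase reporter cells (HEK 293T) received compounds from DMSO stocks after overnight attachment, were incubated 5 hr, then treated 2 hr with FRET substrate before dual-emission fluorescence measurement (405 nm excitation).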

[8] = biological target: Thyrotropin-releasing hormone receptor (Homo sapiens) (UniProt P34981); assay: qHTS assay to identify small molecule antagonists of the thyrotropin-releasing hormone receptor (TRHR) signaling pathway (AID 1346877; active means well fitted inhibition curve with a large enough effect in the repeat runs, not every such curve was filed as active; further: series mostly up to about 51 µM)
In short: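 Antagonist mode: after a 5 min room-temperature compound exposure, cells were stimulated with 1 nM (final) TRH. Dye-loaded TRHR-HEK293 cells were used, and calcium-dependent fluorescence was followed for 3 min, with 15-point titrations run in triplicate.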

[9] = biological target: Thyrotropin-releasing hormone receptor (Homo sapiens) (UniProt P34981); assay: qHTS assay to identify small molecule agonists of the thyrotropin-releasing hormone receptor (TRHR) signaling pathway (AID 1346891; calls by dose curve;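 further: HEK293 cells expressing TRHR with calcium dye readout; series mostly up to about 58 µM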)
In short: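 Agonist-mode calcium mobilisation screen: TRHR-transfected HEK293 cells cultured overnight (18 h), dye-loaded for 2 h at 37 °C, exposed to compounds, and monitored by fluorescence for 3 min.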

[10] = Human pregnane X receptor (PXR) small molecule agonists, qHTS cell viability counter screen (AID 1346977); further: nearly all actives have a fitted effect of over 50% in size; further: potency means the concentration at half of the fitted maximal effect
In short: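 Measures live-cell protease fluorescence (CellTiter-Fluor) in PXR-Luc HepG2 cells treated 24hr with compounds at 37C. Cells had 5hr to attach before pin transfer of DMSO solutions.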

[11] = Caspase-3/7 induction in HepG2 cells by small molecules, qHTS assay (AID 1346978); further: nearly all actives have a fitted effect of over 15% in size
In short: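 Wild-type HepG2 cells, 2,000/well, settled 5 hr at 37 C and 5% CO2, then compound-treated for 17 hr; caspase-3/7 activity read by luminescent Caspase-Glo 3/7 after 30 min at room temperature.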

[12] = Caspase-3/7 induction in CHO-K1 cells by small molecules, qHTS assay (AID 1346980); further: nearly all actives have a fitted effect of over 15% in size
In short: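 Wild-type CHO-K1 cells exposed to compounds for 17hr at 37 C, 5% CO2. Caspase-3/7 activity then measured by Caspase-Glo 3/7 luminescence after 30min at room temperature.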

[13] = Caspase-3/7 induction in HepG2 cells by small molecules, qHTS cell viability counter screen (AID 1346981); further: nearly all actives have a fitted effect of over 30% in size; further: potency means the concentration at half of the fitted maximal effect
In short: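 CellTiter-Fluor fluorescence measured viability in the same wells used for Caspase-Glo 3/7. HepG2 (wild type) at 2,000 cells/well were pre-incubated 5 hr, dosed, and given reagent at 16 hr, with 1 hr further at 37C.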

[14] = biological target: Nuclear receptor subfamily 1 group I member 2 (Homo sapiens) (UniProt O75469); assay: Human pregnane X receptor (PXR) small molecule agonists, qHTS assay (AID 1346982); further: nearly all actives have a fitted effect of over 35% in size; further: potency means the concentration at half of the fitted maximal effect
In short: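 Agonist mode: luminescence from ONE-Glo after 24 h compound exposure at 37C in HepG2 cells carrying hPXR-responsive CYP3A4 luciferase, plated in charcoal-stripped serum medium 5 h beforehand.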

[15] = biological target: Cytochrome P450 2D6 (Homo sapiens) (UniProt P10635); assay: Cytochrome P450 Family 2 Subfamily D Member 6 (CYP2D6) small molecule antagonists: luciferase reporter qHTS assay (AID 1671196); further: nearly all actives have a fitted effect of over 50% in size; further: potency means the concentration at half of the fitted maximal effect
In short: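 CYP2D6 activity was followed as luminescence from its luciferin product after a 1 h NADPH-driven reaction at room temperature. Enzyme-substrate mix and compound were pre-incubated for 10 min, and the signal was read 20 min after adding detection reagent.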

[16] = Caspase-3/7 induction in CHO-K1 cells by small molecules, qHTS cell viability counter screen (AID 1346979); further: nearly all actives have a fitted effect of over 35% in size; further: potency means the concentration at half of the fitted maximal effect
In short: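 In the same wells as the caspase read, viability of compound-treated wild-type CHO-K1 cells was assessed using CellTiter-Fluor, added after 16hr at 37C and measured by fluorescence following 1hr further incubation.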

[17] = qHTS assay to identify small molecule agonists of the TGF-beta/Smad signaling pathway - cell viability counter screen (AID 1346829); further: top concentration of the series differs between compounds; nearly all actives have a fitted effect of over 45% in size
In short: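 After overnight seating at 37 C and 5% CO2, reporter cells got compounds for 5 hr and FRET substrate for 2 hr; cell viability then came from CellTiter-Glo luminescence.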

Measured: Potency

Chain of Cytochrome P450 2D6 (Homo sapiens) (P10635 whole entry, looked up): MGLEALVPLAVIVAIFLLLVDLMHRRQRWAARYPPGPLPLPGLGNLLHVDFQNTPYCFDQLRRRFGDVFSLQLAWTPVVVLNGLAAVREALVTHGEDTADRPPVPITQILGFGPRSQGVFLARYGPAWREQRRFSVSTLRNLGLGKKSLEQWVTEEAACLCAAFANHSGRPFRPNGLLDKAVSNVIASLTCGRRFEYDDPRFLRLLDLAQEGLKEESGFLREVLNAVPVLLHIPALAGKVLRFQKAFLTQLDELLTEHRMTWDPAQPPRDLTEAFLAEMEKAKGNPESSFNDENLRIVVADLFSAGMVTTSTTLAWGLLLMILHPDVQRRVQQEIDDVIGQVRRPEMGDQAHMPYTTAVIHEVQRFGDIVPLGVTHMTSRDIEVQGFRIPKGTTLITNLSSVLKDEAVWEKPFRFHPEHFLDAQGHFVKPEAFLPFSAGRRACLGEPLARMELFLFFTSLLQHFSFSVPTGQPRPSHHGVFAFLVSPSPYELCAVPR
Chain of Thyrotropin-releasing hormone receptor (Homo sapiens) (P34981 whole entry, looked up): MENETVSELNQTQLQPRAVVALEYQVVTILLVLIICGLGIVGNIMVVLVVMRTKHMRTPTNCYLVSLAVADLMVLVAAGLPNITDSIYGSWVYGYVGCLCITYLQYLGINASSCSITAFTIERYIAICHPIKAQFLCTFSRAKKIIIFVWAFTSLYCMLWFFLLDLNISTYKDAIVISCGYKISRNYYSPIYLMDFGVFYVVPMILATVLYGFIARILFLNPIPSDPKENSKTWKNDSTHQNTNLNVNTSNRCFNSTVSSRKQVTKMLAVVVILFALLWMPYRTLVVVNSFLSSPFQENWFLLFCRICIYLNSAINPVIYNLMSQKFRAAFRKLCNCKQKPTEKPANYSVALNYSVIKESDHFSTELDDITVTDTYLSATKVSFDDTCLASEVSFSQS
Chain of Progesterone receptor (Homo sapiens) (P06401 whole entry, looked up): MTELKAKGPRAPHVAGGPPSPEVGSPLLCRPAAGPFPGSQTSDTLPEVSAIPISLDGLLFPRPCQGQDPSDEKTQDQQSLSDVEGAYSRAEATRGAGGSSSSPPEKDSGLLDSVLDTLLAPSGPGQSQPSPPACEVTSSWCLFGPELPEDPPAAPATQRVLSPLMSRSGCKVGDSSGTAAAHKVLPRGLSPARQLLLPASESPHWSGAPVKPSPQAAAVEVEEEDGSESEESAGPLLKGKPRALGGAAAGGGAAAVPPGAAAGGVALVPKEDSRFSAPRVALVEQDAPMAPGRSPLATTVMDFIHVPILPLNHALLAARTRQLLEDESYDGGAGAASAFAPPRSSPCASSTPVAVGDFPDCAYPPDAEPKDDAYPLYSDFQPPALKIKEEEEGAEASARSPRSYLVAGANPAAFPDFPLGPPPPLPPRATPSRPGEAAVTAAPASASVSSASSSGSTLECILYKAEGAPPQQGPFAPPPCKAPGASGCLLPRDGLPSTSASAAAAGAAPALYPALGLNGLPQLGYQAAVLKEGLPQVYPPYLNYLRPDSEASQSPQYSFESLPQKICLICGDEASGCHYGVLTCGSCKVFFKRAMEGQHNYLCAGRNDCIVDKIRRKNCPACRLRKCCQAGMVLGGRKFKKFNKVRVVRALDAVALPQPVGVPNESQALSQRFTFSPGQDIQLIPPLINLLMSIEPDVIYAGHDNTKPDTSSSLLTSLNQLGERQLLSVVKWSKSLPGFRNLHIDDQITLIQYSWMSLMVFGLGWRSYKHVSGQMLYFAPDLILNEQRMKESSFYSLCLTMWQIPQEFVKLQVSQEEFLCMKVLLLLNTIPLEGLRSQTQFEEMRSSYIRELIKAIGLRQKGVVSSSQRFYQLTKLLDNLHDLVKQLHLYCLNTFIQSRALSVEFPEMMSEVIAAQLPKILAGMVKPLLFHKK
Chain of Nuclear receptor subfamily 1 group I member 2 (Homo sapiens) (O75469 whole entry, looked up): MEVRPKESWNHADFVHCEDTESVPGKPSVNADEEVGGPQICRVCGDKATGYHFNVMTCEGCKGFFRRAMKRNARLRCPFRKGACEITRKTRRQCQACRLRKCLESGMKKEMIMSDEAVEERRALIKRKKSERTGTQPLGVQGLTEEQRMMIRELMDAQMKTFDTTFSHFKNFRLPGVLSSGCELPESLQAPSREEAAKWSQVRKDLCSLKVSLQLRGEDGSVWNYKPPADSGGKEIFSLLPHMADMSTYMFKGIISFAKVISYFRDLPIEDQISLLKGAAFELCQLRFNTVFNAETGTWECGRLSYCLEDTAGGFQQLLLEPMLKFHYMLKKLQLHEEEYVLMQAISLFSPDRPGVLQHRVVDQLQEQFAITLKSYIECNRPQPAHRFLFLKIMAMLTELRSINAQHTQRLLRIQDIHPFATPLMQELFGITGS

CCOCCC(=O)OCC
not listed: [16] | [17]
inactive: all other assays above

CC(O)Cn1cnc2c1c(=O)n(C)c(=O)n2C (stereo unspecified)
not listed: [14] | [15] | [17]
inactive: all other assays above

CC1CCCO1 (stereo unspecified)
not listed: [3] | [4] | [14]
inactive: all other assays above

COc1ccc(-c2cc(=S)ss2)cc1
active: [4] 15 µM | [16] 29.8 µM
inactive: [6] | [7] | [8] | [9] | [10] | [11] | [12] | [13]

CC(=O)OCC(C)C
not listed: [10]
inactive: all other assays above

Cc1c(C2(c3cc(Br)c(O)c(Br)c3C)OS(=O)(=O)c3ccccc32)cc(Br)c(O)c1Br
active: [1] 13.3 µM | [4] 18.8 µM | [10] 14.9 µM | [13] 18.8 µM | [15] 24.4 µM
not listed: [3] | [5] | [6] | [16]
inactive: all other assays above

O=C(O)CCC(=O)OC[C@@H](NC(=O)C(Cl)Cl)[C@H](O)c1ccc([N+](=O)[O-])cc1
inactive: all assays above

CCCOC(=O)c1c(Cl)c(Cl)c(Cl)c(Cl)c1C(=O)OCCC
active: [3] 17.2 µM | [14] 17.2 µM
not listed: [6] | [12] | [16] | [17]
inactive: all other assays above

CC(CO)(CO)C(=O)O
not listed: [1] | [3] | [8] | [9] | [10]
inactive: all other assays above

COc1cc(C(C)=O)ccc1OCCCN1CCC(c2noc3cc(F)ccc23)CC1
active: [15] 11 µM
not listed: [13] | [14] | [16]
inactive: all other assays above

CCN(CC)c1cccc(O)c1
active: [14] 35.1 µM | [15] 36.3 µM
not listed: [3] | [7]
inactive: all other assays above

CCN(CC)c1ccc(C(=C2C=CC(=[N+](CC)CC)C=C2)c2ccc(S(=O)(=O)O)cc2S(=O)(=O)[O-])cc1
active: [1] 17.2 µM | [5] 24.3 µM | [16] 15.4 µM | [13] 19.3 µM | [15] 20 µM
not listed: [4] | [6] | [10] | [17]
inactive: all other assays above

Reference: PubChem BioAssay (Tox21)
